In PubChem BioAssay (NCATS) one finds outcome and Potency data, which are given here for 36 molecules.

Records with an inconclusive call do not appear. Calls of active or inactive are those of the source. Unless noted, calls follow the shape of the dose curve; as a rule, active = well fitted curve in the direction sought with a large enough effect; inconclusive = small, poorly fitted or top-dose-only effect, or another doubt; inactive = no such curve, though single readings can be large; an effect the other way counts as inactive or inconclusive.

Experiment [1] is described as follows: qHTS Assay for Identification of Small Molecule Agonists for Thrombopoietin (TPO) Signaling Pathway (AID 917). A digest of the protocol: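 Activators of TPO signaling were sought in murine Ba/F3 cells transfected with the human receptor, using a luciferase gene driven by the Glycoprotein IIb promoter; 24-hr compound exposure at 37 C alongside 26 pM TPO, in IL-3-free medium.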
For orientation: qHTS replaces the single test concentration by a dilution series.

Experiment [2] can be described thus: Confirmation and Secondary Assay for Modulators of Hemoglobin Beta Chain Splicing at IVS2 705 locus (AID 930).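 Also: HeLa cells stably expressing the EGFP-705 splicing reporter; GFP fluorescence per well restored by corrected splicing of the IVS2-705 intron in EGFP; series mostly up to about 46 µM.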 Put shortly: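 First, HeLa EGFP-705 cells are seeded at 500/well in Optimem with 2% FCS and left overnight. Next, compound or DMSO is added for 2 days. Finally wells are laser-scanned and total peak GFP intensity scored.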
Experiment [3] has as its target Muscarinic acetylcholine receptor M1 (Rattus norvegicus) (UniProt P08482). In words: qHTS Assay for Antagonists of Acetylcholine Muscarinic M1 Receptor: Kinetic Measurement of Intracellular Calcium Response (AID 943). Also: nearly all actives have a fitted effect of over 75% in size. Also: potency is read from the fitted curve at half-maximal effect. A digest of the protocol:
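Rat M1-CHO cells, 2000/well, overnight → Fluo-4 no-wash dye with probenecid, 1 h 37C → compound 10 min, room temp → basal read 6 s → carbachol EC80 (100 nM) → 4 min kinetic read; peak/basal.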

The target is the same in experiment [4]. In words: qHTS Assay for Antagonists of Acetylcholine Muscarinic M1 Receptor: Measurement of IP-One Response (AID 944). Also: nearly all actives have a fitted effect of over 75% in size. Also: potency is read from the fitted curve at half-maximal effect. Put shortly: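 M1-CHO (rat), 2000 cells/well, overnight recovery; cpd 10 min; carbachol EC80 (200 nM), 30 min, HEPES buffer + 50 mM LiCl pH 7.4; IP-One HTRF, Ex 337, Em 620/665 nm.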
For experiment [5], the target named is Pyruvate kinase (Leishmania mexicana) (UniProt Q27686). Description: qHTS Validation Assay for Inhibitors of Leishmania Mexicana Pyruvate Kinase (AID 945). A digest of the protocol:
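qHTS eight-point titrations against 0.2 nM LmPYK (E451W) in imidazole buffer pH 7.2 with 0.5 mM PEP, 0.1 mM ADP; 1 h, room temperature. Readout: PKLight luminescence, normalized to neutral DMSO wells.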

Experiment [6] deals with Pyruvate kinase PKM (Homo sapiens) (UniProt P14618). Description: qHTS Assay for Activators of Human Muscle Pyruvate Kinase (AID 954; active = well fitted curve in the direction sought with a large enough effect, not every such curve was filed as active). A digest of the protocol:
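Purified human PKM2 (0.1 nM) with 0.5 mM PEP (Km) and 0.1 mM ADP in 50 mM imidazole pH 7.2, KCl, MgCl2, 1 h at room temperature; ATP formed read by coupled luciferase luminescence. Normalized to no-enzyme/110 uM thiadiazolimine inhibition; 0.3 nM enzyme column for activation.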

Experiment [7] is described as follows: Cell Viability - LYMP2-001 (AID 921).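 Also: series mostly up to about 92 µM; cells exposed to compound for 24 h at 37 °C; nearly all actives have a fitted effect of over 70% in size.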 Put shortly:
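CellTiter-Glo luminescence (intracellular ATP) after 24 hr compound exposure at 37 C, 2500 lymphoblastoid cells/well in complete medium. AC50 fitted with standard Hill equation; tetraoctylammonium bromide positive control.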

A short description of experiment [8]: MultiTox-Fluor Cytotoxicity Assay - LYMP1-001 - Dead Cells (AID 946).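 Also: cells exposed to compound for 16 h.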 A digest of the protocol:
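LYMP1-001 lymphoblastoid cells (2500/well) treated 16 h at 37 C. Dead-cell protease cleavage of bis-AAF-R110 read at Ex/Em 485/520. Normalized to DMSO and 15 uM tetraoctylammonium bromide; AC50 from Hill fits.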

Experiment [9] in a line: MultiTox-Fluor Cytotoxicity Assay - LYMP1-001 - Live Cells (AID 947).
Experiment [10] can be described thus: qHTS Assay for Identification of Small Molecule Antagonists for Thrombopoietin (TPO) Signaling Pathway (AID 918). Also: potency is read from the fitted curve at half-maximal effect; nearly all actives have a fitted effect of over 60% in size. The following applies: TPO-dependent cell signaling reporter, antagonist mode. A digest of the protocol:
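Ba/F3 (murine, hTPO-R, GPIIb-luc reporter); overnight IL-3 withdrawal; cpd + TPO 26 pM final (EC50); 24 h 37 C/5% CO2; Steadylite luminescence after 10 min RT.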

Pyruvate kinase (Leishmania mexicana), sequence (Q27686 2-499 E452W): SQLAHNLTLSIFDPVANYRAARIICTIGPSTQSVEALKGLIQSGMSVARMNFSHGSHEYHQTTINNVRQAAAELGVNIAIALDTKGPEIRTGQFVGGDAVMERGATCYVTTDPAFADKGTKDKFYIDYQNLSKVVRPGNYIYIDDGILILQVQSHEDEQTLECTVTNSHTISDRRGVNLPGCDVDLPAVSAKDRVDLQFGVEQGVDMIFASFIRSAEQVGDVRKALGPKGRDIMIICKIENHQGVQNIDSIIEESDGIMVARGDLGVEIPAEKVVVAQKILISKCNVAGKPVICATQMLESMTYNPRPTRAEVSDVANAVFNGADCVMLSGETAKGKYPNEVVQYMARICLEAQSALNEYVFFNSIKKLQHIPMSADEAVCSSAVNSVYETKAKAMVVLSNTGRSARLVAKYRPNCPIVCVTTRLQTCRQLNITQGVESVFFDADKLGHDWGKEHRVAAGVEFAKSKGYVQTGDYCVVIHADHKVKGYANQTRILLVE
Muscarinic acetylcholine receptor M1 (Rattus norvegicus), sequence (P08482 whole entry, looked up): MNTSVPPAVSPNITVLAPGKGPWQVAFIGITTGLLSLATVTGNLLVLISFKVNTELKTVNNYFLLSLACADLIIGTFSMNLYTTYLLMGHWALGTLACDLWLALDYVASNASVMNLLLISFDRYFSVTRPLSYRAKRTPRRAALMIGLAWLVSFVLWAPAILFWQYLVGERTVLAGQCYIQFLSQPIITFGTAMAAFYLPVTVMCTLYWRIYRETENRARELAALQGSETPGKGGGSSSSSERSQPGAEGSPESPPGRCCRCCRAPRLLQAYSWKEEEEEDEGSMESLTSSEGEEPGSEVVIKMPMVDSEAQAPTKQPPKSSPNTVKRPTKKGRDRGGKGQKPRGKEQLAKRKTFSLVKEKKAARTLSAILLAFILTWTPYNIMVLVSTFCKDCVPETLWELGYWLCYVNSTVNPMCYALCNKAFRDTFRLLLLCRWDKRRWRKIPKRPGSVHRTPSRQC
Pyruvate kinase PKM (Homo sapiens), sequence (P14618 whole entry, looked up): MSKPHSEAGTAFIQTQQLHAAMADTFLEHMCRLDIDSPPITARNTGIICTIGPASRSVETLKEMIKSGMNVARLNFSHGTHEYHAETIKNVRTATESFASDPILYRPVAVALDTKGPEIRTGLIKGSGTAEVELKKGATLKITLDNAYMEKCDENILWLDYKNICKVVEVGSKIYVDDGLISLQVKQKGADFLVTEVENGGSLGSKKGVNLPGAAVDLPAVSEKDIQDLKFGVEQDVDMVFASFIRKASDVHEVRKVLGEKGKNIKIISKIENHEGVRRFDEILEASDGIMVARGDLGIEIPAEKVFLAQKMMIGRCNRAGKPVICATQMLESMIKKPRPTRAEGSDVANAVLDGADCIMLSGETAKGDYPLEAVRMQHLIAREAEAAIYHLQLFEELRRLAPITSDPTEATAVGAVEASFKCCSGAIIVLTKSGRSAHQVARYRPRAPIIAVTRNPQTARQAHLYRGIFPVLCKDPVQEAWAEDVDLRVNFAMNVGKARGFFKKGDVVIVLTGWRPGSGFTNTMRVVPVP

Take `O=C(O)CCCCCCCC(=O)O`: the result in [1], in experiment [2] and in [6] was inactive. The Potency result in experiment [3], in experiment [4] and in experiment [5] was “inactive” each time.

In the case of `CCn1cc(C(=O)O)c(=O)c2cc3c(cc21)OCO3`, the molecule was called inactive in experiment [1], in experiment [2] and in [6]. For the same molecule, the Potency entry in experiment [4] and in experiment [5] was “inactive” each time.

`C[N+](C)(C)CCOC(N)=O`: the outcome in experiment [1], in [2] and in [6] was inactive. For the same molecule, the Potency result in [5] was “inactive”.

On to `CCCCNc1ccc(C(=O)OCCN(C)C)cc1`, for which the result in experiment [1], in [2] and in experiment [6] was inactive.

Regarding `CCCC(C(=O)OCCN(CC)CC)(c1ccccc1)c1ccccc1`, the call in experiment [1], in experiment [2] and in [6] was inactive. Also, the Potency in [3] was 447 nM (active); in [4], 11200 nM (active). For the same molecule, in experiment [5], the Potency entry was “inactive”.

Turning to `CN1CCN(C2=Nc3ccccc3Oc3ccc(Cl)cc32)CC1`, the call in [1], in experiment [2] and in experiment [6] was inactive. The Potency in experiment [3] is 282 nM (active); in experiment [4] it was 3160 nM (active). Besides, the Potency result in experiment [5] was “inactive”.

Regarding `CCCOc1ccccc1-c1nc2n[nH]nc2c(=O)[nH]1`, the result in experiment [1], in [2] and in [6] was inactive. Moreover, the Potency entry in [5] is “inactive”.

`Cc1scc2c1N(C(=O)CN1CCN(C)CC1)c1ccccc1NC2=O`: the molecule was classed as inactive in experiment [1], in [2] and in [6]. The Potency was 31.6 nM (active) in experiment [3] and 28.2 nM (active) in [4]. For the same molecule, the Potency result in experiment [5] is “inactive”.

For `NC(=O)N1c2ccccc2C=Cc2ccccc21`, the molecule was called inactive in experiment [1], in [7], in experiment [2], in [8], in experiment [9] and in experiment [6]. In addition, the Potency result in experiment [5] is “inactive”.

Consider `CCN(CC)CC(=O)Nc1c(C)cccc1C`, for which the call in [1], in [2] and in [6] was inactive.

In the case of `CCO/C([O-])=N/c1c[n+](N2CCOCC2)no1`, the result in [1], in [2] and in [6] was inactive. Also, in experiment [3], the Potency result is “inactive”.

With `CC1=NS(=O)(=O)c2cc(Cl)ccc2N1`, the outcome in [1], in experiment [2] and in experiment [6] was inactive. Further, the Potency entry in experiment [5] is “inactive”.

For `CN(C)CCN(Cc1cccs1)c1ccccn1`, the result in experiment [1], in [2] and in experiment [6] was inactive. Moreover, the Potency result in experiment [5] was “inactive”.

For `CCN(CC)CCNC(=O)c1ccc(NC(C)=O)cc1`, the outcome in experiment [1], in experiment [2] and in experiment [6] was inactive. Moreover, the Potency result in experiment [3] and in [5] was “inactive” in each case.

As for `O=c1[nH]c(=O)n([C@H]2C[C@H](O)[C@@H](CO)O2)cc1Br`, the molecule was classed as inactive in [1], in [7], in experiment [8], in [9] and in [6]. In addition, the Potency entry in experiment [3] and in experiment [5] was “inactive” throughout.

With `CC(C)[N+](C)(CCOC(=O)C1c2ccccc2Oc2ccccc21)C(C)C`, the molecule was called inactive in [1], in experiment [2] and in experiment [6]. In addition, the Potency in experiment [3] is 11.2 nM (active); in experiment [4], 1 nM (active). For the same molecule, in experiment [5], the Potency result is “inactive”.

With `CCN(CC)CCNC(=O)c1cc(S(C)(=O)=O)ccc1OC`, the call in experiment [1], in [2] and in [6] was inactive. For the same molecule, in [5], the Potency entry is “inactive”.

With `CC(C)NNC(=O)c1ccncc1`, the molecule was classed as inactive in [1], in experiment [2] and in experiment [6]. The Potency result in experiment [5] is “inactive”.

Consider `CC(=O)Nc1nnc(S(N)(=O)=O)s1`, for which the molecule was called inactive in experiment [1], in [2] and in [6].

With `CN/C(=C\[N+](=O)[O-])NCCSCc1ccc(CN(C)C)o1`, the molecule was classed as inactive in experiment [1], in experiment [2] and in experiment [6]. Also, the Potency entry in experiment [4] and in experiment [5] was “inactive” in each case.

Consider `COc1ccc(CN(CCN(C)C)c2ccccn2)cc1`, for which the molecule was called inactive in experiment [1], in experiment [7], in [2], in experiment [8], in [9] and in experiment [6].

Regarding `CC[N+](C)(C)c1cccc(O)c1`, the molecule was classed as inactive in experiment [1], in experiment [2] and in experiment [6].

Consider `Nc1nc(N)c2nc(-c3ccccc3)c(N)nc2n1`, for which the outcome in experiment [1], in experiment [2], in [8], in experiment [9] and in experiment [6] was inactive. Moreover, the Potency entry in experiment [4] is “inactive”.

For `CCCN(CCC)CCc1cccc2c1CC(=O)N2`, the outcome in experiment [1], in experiment [2] and in [6] was inactive. For the same molecule, the Potency in experiment [3] was 17800 nM (active). In addition, in [5], the Potency entry was “inactive”.

Regarding `CCn1nc(C(=O)O)c(=O)c2cc3c(cc21)OCO3`, the result in experiment [1], in experiment [2] and in experiment [6] was inactive.

Turning to `CN1CCN(CC(=O)N2c3ccccc3C(=O)Nc3cccnc32)CC1`, the molecule was classed as inactive in [1], in [2] and in experiment [6]. For the same molecule, the Potency entry in [5] was “inactive”.

Regarding `CN(C)CCOC(=O)COc1ccc(Cl)cc1`, the result in experiment [1], in [2] and in experiment [6] was inactive. Further, the Potency entry in experiment [3] and in experiment [4] was “inactive” throughout.

With `Cc1ccc(Cl)c(Nc2ccccc2C(=O)O)c1Cl`, the molecule was called inactive in experiment [1], in experiment [2] and in [6].

Regarding `CN(C)C(=O)Oc1ccc[n+](C)c1`, the call in experiment [1], in experiment [2] and in experiment [6] was inactive.

Take `FC(F)(F)c1ccccc1-n1ccnc1`: the outcome in experiment [1], in experiment [2] and in experiment [6] was inactive. Further, the Potency result in experiment [4] and in [5] was “inactive” throughout.

In the case of `CN=C(NC#N)NCCSCc1nc[nH]c1C`, the result in experiment [1], in experiment [7], in experiment [2], in experiment [8], in experiment [9] and in experiment [6] was inactive. Also, the Potency entry in experiment [4] and in experiment [5] was “inactive” in each case.

In the case of `Cc1ccc(S(=O)(=O)NC(=O)NN2CCCCCC2)cc1`, the molecule was classed as inactive in experiment [1], in experiment [2] and in experiment [6]. Besides, the Potency result in experiment [4] is “inactive”.

As for `CN(C)C(=O)Oc1cccc([N+](C)(C)C)c1`, the molecule was classed as inactive in experiment [1], in experiment [2] and in experiment [6]. Besides, the Potency entry in [5] is “inactive”.

Regarding `COc1cc(Cc2cnc(N)nc2N)cc(OC)c1OC`, the result in experiment [1], in experiment [7], in experiment [2], in experiment [8], in [9] and in [6] was inactive. Further, the Potency entry in [4] was “inactive”.

Take `Brc1c(NC2=NCCN2)ccc2nccnc12`: the outcome in experiment [1] and in experiment [6] was inactive.

With `COC(=O)[C@H]1[C@H]2C[C@@H]3c4[nH]c5cc(OC)ccc5c4CCN3C[C@H]2C[C@@H](OC(=O)c2cc(OC)c(OC)c(OC)c2)[C@@H]1OC`, the Potency in experiment [10] was 31600 nM (active); in experiment [4], 8910 nM (active). The result in experiment [7] and in experiment [6] was inactive. Further, the Potency entry in [5] was “inactive”.
